Here are results for five sequences from publication PMC11006913.

Common to all, as to experiment: PBM; 200 nM protein, PBS
Common to all, as to details: dsDNA, one strand shown

For assay [1], the target named is T1, SIX6 (Homo sapiens, UniProt O95475 114-200, L167I).
T1 sequence: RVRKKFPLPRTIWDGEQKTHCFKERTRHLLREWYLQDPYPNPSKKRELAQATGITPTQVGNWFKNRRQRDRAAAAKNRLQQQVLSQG

Assay [2] addresses T2, SIX6 (Homo sapiens, UniProt O95475 114-200, L143V).
T2 sequence: T1 sequence with L30V, I54L

In assay [3] the target is T3, SIX6 (Homo sapiens, UniProt O95475 114-200, H141N).
T3 sequence: T1 sequence with H28N, I54L

Assay [4] has as its target T4, SIX6 (Homo sapiens, UniProt O95475 114-200, T165P).
T4 sequence: T1 sequence with T52P, I54L

Assay [5] deals with T5, SIX6 (Homo sapiens, UniProt O95475 114-200, L167M).
T5 sequence: T1 sequence with I54M

Assay [6] addresses T6, SIX6 (Homo sapiens, UniProt O95475 114-200, L143M).
T6 sequence: T1 sequence with L30M, I54L

For assay [7], the target named is T7, SIX6 (Homo sapiens, UniProt O95475 114-200, L143I).
T7 sequence: T1 sequence with L30I, I54L

Assay [8] concerns the target T8, SIX6 (Homo sapiens, UniProt O95475 114-200, T165G).
T8 sequence: T1 sequence with T52G, I54L

Assay [9] addresses T9, SIX6 (Homo sapiens, UniProt O95475 114-200, T139Q).
T9 sequence: T1 sequence with T26Q, I54L

Assay [10] has as its target T10, SIX6 (Homo sapiens, UniProt O95475 114-200, T165A).
T10 sequence: T1 sequence with T52A, I54L

The target in assay [11] is T11, SIX6 (Homo sapiens, UniProt O95475 114-200, L167V).
T11 sequence: T1 sequence with I54V

For assay [12], the target named is T12, SIX6 (Homo sapiens, UniProt O95475 114-200).
T12 sequence: T1 sequence with I54L

The target of assay [13] is T13, SIX6 (Homo sapiens, UniProt O95475 114-200, T165I).
T13 sequence: T1 sequence with T52I, I54L

Residue numbers refer to the chain shown, from its start.

For AGATATCA, the binding signal is 11.4 upbm affinity estimate (log intensity, higher = more binding, comparable within an allelic series) in the assay with SIX6 [1]; 10.5 upbm affinity estimate (log intensity, higher = more binding, comparable within an allelic series) with SIX6 [2]; 11.4 upbm affinity estimate (log intensity, higher = more binding, comparable within an allelic series) with SIX6 [3]; 10.1 upbm affinity estimate (log intensity, higher = more binding, comparable within an allelic series) with SIX6 [4]; 10.8 upbm affinity estimate (log intensity, higher = more binding, comparable within an allelic series) in the assay with SIX6 [5]; 11 upbm affinity estimate (log intensity, higher = more binding, comparable within an allelic series) with SIX6 [6]. In addition, the binding signal with SIX6 [7] is 10.4 upbm affinity estimate (log intensity, higher = more binding, comparable within an allelic series); with SIX6 [8], 11.2 upbm affinity estimate (log intensity, higher = more binding, comparable within an allelic series); with SIX6 [9], 11.1 upbm affinity estimate (log intensity, higher = more binding, comparable within an allelic series); in the assay with SIX6 [10], 11.2 upbm affinity estimate (log intensity, higher = more binding, comparable within an allelic series); in the assay with SIX6 [11] it was 11.2 upbm affinity estimate (log intensity, higher = more binding, comparable within an allelic series); with SIX6 [12] it was 11 upbm affinity estimate (log intensity, higher = more binding, comparable within an allelic series). Also, in the assay with SIX6 [13], the binding signal is 11.1 upbm affinity estimate (log intensity, higher = more binding, comparable within an allelic series).
As for TGATATCA, the binding signal is 11.6 upbm affinity estimate (log intensity, higher = more binding, comparable within an allelic series) in the assay with SIX6 [1]; 10.5 upbm affinity estimate (log intensity, higher = more binding, comparable within an allelic series) in the assay with SIX6 [2]; 11.6 upbm affinity estimate (log intensity, higher = more binding, comparable within an allelic series) in the assay with SIX6 [3]; 9.86 upbm affinity estimate (log intensity, higher = more binding, comparable within an allelic series) with SIX6 [4]; 11 upbm affinity estimate (log intensity, higher = more binding, comparable within an allelic series) with SIX6 [5]; 11.4 upbm affinity estimate (log intensity, higher = more binding, comparable within an allelic series) with SIX6 [6]. In addition, the binding signal with SIX6 [7] is 10.5 upbm affinity estimate (log intensity, higher = more binding, comparable within an allelic series); with SIX6 [8] it was 11.6 upbm affinity estimate (log intensity, higher = more binding, comparable within an allelic series); with SIX6 [9], 11.6 upbm affinity estimate (log intensity, higher = more binding, comparable within an allelic series); with SIX6 [10], 11.6 upbm affinity estimate (log intensity, higher = more binding, comparable within an allelic series); with SIX6 [11], 11.6 upbm affinity estimate (log intensity, higher = more binding, comparable within an allelic series); with SIX6 [12] it was 11.3 upbm affinity estimate (log intensity, higher = more binding, comparable within an allelic series). For the same sequence, the binding signal with SIX6 [13] is 11.4 upbm affinity estimate (log intensity, higher = more binding, comparable within an allelic series).
Regarding ATGGGGGC, the binding signal with SIX6 [1] is 8.95 upbm affinity estimate (log intensity, higher = more binding, comparable within an allelic series); with SIX6 [2], 8.73 upbm affinity estimate (log intensity, higher = more binding, comparable within an allelic series); in the assay with SIX6 [3], 9.01 upbm affinity estimate (log intensity, higher = more binding, comparable within an allelic series); with SIX6 [4], 8.77 upbm affinity estimate (log intensity, higher = more binding, comparable within an allelic series); with SIX6 [5], 8.95 upbm affinity estimate (log intensity, higher = more binding, comparable within an allelic series); in the assay with SIX6 [6], 8.95 upbm affinity estimate (log intensity, higher = more binding, comparable within an allelic series). The binding signal in the assay with SIX6 [7] is 8.81 upbm affinity estimate (log intensity, higher = more binding, comparable within an allelic series); in the assay with SIX6 [8], 8.95 upbm affinity estimate (log intensity, higher = more binding, comparable within an allelic series); in the assay with SIX6 [9], 9.11 upbm affinity estimate (log intensity, higher = more binding, comparable within an allelic series); with SIX6 [10], 8.97 upbm affinity estimate (log intensity, higher = more binding, comparable within an allelic series); with SIX6 [11] it was 8.97 upbm affinity estimate (log intensity, higher = more binding, comparable within an allelic series); with SIX6 [12], 8.87 upbm affinity estimate (log intensity, higher = more binding, comparable within an allelic series). Moreover, the binding signal in the assay with SIX6 [13] was 8.97 upbm affinity estimate (log intensity, higher = more binding, comparable within an allelic series).
Regarding GATCCAGA, the binding signal with SIX6 [1] is 10.5 upbm affinity estimate (log intensity, higher = more binding, comparable within an allelic series); with SIX6 [2], 10 upbm affinity estimate (log intensity, higher = more binding, comparable within an allelic series); in the assay with SIX6 [3], 10.4 upbm affinity estimate (log intensity, higher = more binding, comparable within an allelic series); in the assay with SIX6 [4], 9.57 upbm affinity estimate (log intensity, higher = more binding, comparable within an allelic series); with SIX6 [5], 10.1 upbm affinity estimate (log intensity, higher = more binding, comparable within an allelic series); in the assay with SIX6 [6], 10.3 upbm affinity estimate (log intensity, higher = more binding, comparable within an allelic series). For the same sequence, the binding signal in the assay with SIX6 [7] was 10.1 upbm affinity estimate (log intensity, higher = more binding, comparable within an allelic series); in the assay with SIX6 [8] it was 10.4 upbm affinity estimate (log intensity, higher = more binding, comparable within an allelic series); in the assay with SIX6 [9], 10.6 upbm affinity estimate (log intensity, higher = more binding, comparable within an allelic series); with SIX6 [10], 10.4 upbm affinity estimate (log intensity, higher = more binding, comparable within an allelic series); in the assay with SIX6 [11] it was 10.3 upbm affinity estimate (log intensity, higher = more binding, comparable within an allelic series); with SIX6 [12], 10.5 upbm affinity estimate (log intensity, higher = more binding, comparable within an allelic series). The binding signal with SIX6 [13] was 10.3 upbm affinity estimate (log intensity, higher = more binding, comparable within an allelic series).
On to CGTGATAC, for which the binding signal in the assay with SIX6 [1] was 11.2 upbm affinity estimate (log intensity, higher = more binding, comparable within an allelic series); with SIX6 [2], 10.3 upbm affinity estimate (log intensity, higher = more binding, comparable within an allelic series); in the assay with SIX6 [3], 11.3 upbm affinity estimate (log intensity, higher = more binding, comparable within an allelic series); with SIX6 [4], 9.72 upbm affinity estimate (log intensity, higher = more binding, comparable within an allelic series); with SIX6 [5], 10.6 upbm affinity estimate (log intensity, higher = more binding, comparable within an allelic series); with SIX6 [6] it was 11.1 upbm affinity estimate (log intensity, higher = more binding, comparable within an allelic series). Also, the binding signal is 10.4 upbm affinity estimate (log intensity, higher = more binding, comparable within an allelic series) with SIX6 [7]; 11.3 upbm affinity estimate (log intensity, higher = more binding, comparable within an allelic series) with SIX6 [8]; 11.3 upbm affinity estimate (log intensity, higher = more binding, comparable within an allelic series) with SIX6 [9]; 11.2 upbm affinity estimate (log intensity, higher = more binding, comparable within an allelic series) with SIX6 [10]; 10.9 upbm affinity estimate (log intensity, higher = more binding, comparable within an allelic series) with SIX6 [11]; 11 upbm affinity estimate (log intensity, higher = more binding, comparable within an allelic series) in the assay with SIX6 [12]. Further, the binding signal with SIX6 [13] is 11 upbm affinity estimate (log intensity, higher = more binding, comparable within an allelic series).
